This passage reports growth results from PubChem BioAssay (NCI).

Some test systems named below: SK-MEL-2 melanoma; EKVX NSCLC; SN12C renal; UO-31 renal; TK-10 renal; ACHN renal; CAKI-1 renal; A498 renal; CCRF-CEM leukemia; RPMI-8226 leukemia; OVCAR-8 ovarian; OVCAR-5 ovarian; OVCAR-4 ovarian; SK-OV-3 ovarian; IGROV1 ovarian; OVCAR-3 ovarian; HS 578T breast; NCI/ADR-RES ovarian; SR leukemia; MOLT-4 leukemia.
What all share (test): NCI-60 one-dose screen, 48 h (100 = growth as untreated, 0 = no growth, -100 = all killed)
Common to all, as to settings: 10 µM unless noted

SMILES strings stand for the structures. About 83,000 compounds went through this panel and 20% of them were active in at least one assay; those are over-represented in the sample as a whole.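 Method: cells in 96-well plates; compound added at one concentration; 48 h incubation; percent growth measured; values under 10 scored active.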 A number with no mark means an inactive call. The source made the active and inactive calls.

Turning to `C=C1c2c(C)nn(-c3ccc(O)cc3)c2N(C)C23C[C@@H]1C1(C)c4c(C)nn(-c5ccc(O)cc5)c4N(C)C(C)(C[C@H]12)C3` (some centres undefined), the growth with SK-MEL-2 melanoma is 44.3%; in the assay on EKVX NSCLC, 26.1%; in the assay on SN12C renal it was 30%; in the assay on UO-31 renal, 22.4%; with TK-10 renal, 57.3%; in the assay on ACHN renal, 24.6%. Further, the growth was 27.2% with CAKI-1 renal; 34.8% in the assay with A498 renal; 4.13% (active) in the assay on CCRF-CEM leukemia; -1.11% (active) in the assay with RPMI-8226 leukemia; 27.8% in the assay on OVCAR-8 ovarian; 85.8% with OVCAR-5 ovarian. Moreover, the growth with OVCAR-4 ovarian was 32.2%; in the assay with SK-OV-3 ovarian it was 37.7%; with IGROV1 ovarian, 63.2%; in the assay with OVCAR-3 ovarian, 24.2%; in the assay with HS 578T breast it was 52.4%; in the assay on NCI/ADR-RES ovarian, 47.4%.

In the case of `CCCCOc1ccc(NC(=O)n2nc(N=NN(C)C)c3ccc(Cl)cc32)cc1`, the growth in the assay with SK-MEL-2 melanoma is 97.6%; in the assay with EKVX NSCLC, 102%; in the assay on SN12C renal, 93.5%; in the assay on UO-31 renal, 65.7%; with TK-10 renal, 126%; in the assay on ACHN renal it was 93.8%. Further, the growth was 90.7% with CAKI-1 renal; 100% in the assay with A498 renal; 88.9% in the assay with CCRF-CEM leukemia; 92.7% with RPMI-8226 leukemia; 105% with OVCAR-8 ovarian; 103% in the assay on OVCAR-5 ovarian. Moreover, the growth with OVCAR-4 ovarian is 96.6%; in the assay with SK-OV-3 ovarian, 86%; in the assay on IGROV1 ovarian it was 82.8%; with OVCAR-3 ovarian, 104%; with HS 578T breast, 93.6%; with NCI/ADR-RES ovarian it was 98.3%.

As for `CC1(C)N=C(N)N=C(N)N1c1ccc(Cl)c(Cl)c1`, the growth is 64.6% in the assay with SK-MEL-2 melanoma; 52.5% in the assay with EKVX NSCLC; 27.1% with SN12C renal; 48.3% in the assay on UO-31 renal; 48.5% with TK-10 renal; 28.4% in the assay with ACHN renal. For the same molecule, the growth was 60.8% in the assay with CAKI-1 renal; 99.1% with A498 renal; 32% with CCRF-CEM leukemia; 39.5% with SR leukemia; 48.2% in the assay on RPMI-8226 leukemia; 28.7% in the assay with OVCAR-8 ovarian. The growth with SK-OV-3 ovarian is 39.5%; in the assay on IGROV1 ovarian, 41.2%; in the assay on OVCAR-3 ovarian, 53%.

Turning to `COc1ccc(Oc2nc(Nc3ccc(N4CCCCC4)nc3)ncc2NC(=O)c2cc(OC)cc(OC)c2)cc1`, the growth was 41.2% in the assay on SK-MEL-2 melanoma; 40.8% in the assay with EKVX NSCLC; 53.2% with SN12C renal; 33.3% in the assay on UO-31 renal; 75.5% in the assay with TK-10 renal; 28.8% with ACHN renal. The growth was 41.8% in the assay with CAKI-1 renal; 39.1% with A498 renal; 20% with CCRF-CEM leukemia; 24.4% in the assay with RPMI-8226 leukemia; 57% with OVCAR-8 ovarian; 76.7% with OVCAR-5 ovarian. The growth is 56.7% with OVCAR-4 ovarian; 57.6% in the assay on SK-OV-3 ovarian; 58.3% with IGROV1 ovarian; 6.75% (active) with OVCAR-3 ovarian; 44.6% in the assay on HS 578T breast; 26.1% with NCI/ADR-RES ovarian.

For `C=C(C)[C@@H]1CC[C@]2(CO)CC[C@]3(C)[C@H](CC[C@@H]4[C@@]5(C)C=C(C#N)C(=O)C(C)(C)[C@@H]5CC[C@]43C)[C@@H]12`, the growth in the assay on SK-MEL-2 melanoma is 30.1%; in the assay with EKVX NSCLC, 15.4%; in the assay with SN12C renal, 8.07% (active); in the assay with UO-31 renal, -8.85% (active); with TK-10 renal it was 36.2%; with ACHN renal, 12%. Further, the growth with CAKI-1 renal is 22.8%; in the assay with A498 renal, -0.306% (active); in the assay with CCRF-CEM leukemia, 2.24% (active); in the assay with RPMI-8226 leukemia, -20.9% (active); in the assay with OVCAR-8 ovarian, 22.2%; in the assay on OVCAR-5 ovarian, 36.3%. For the same molecule, the growth with OVCAR-4 ovarian was 26.9%; with SK-OV-3 ovarian it was 37.9%; in the assay with IGROV1 ovarian, 24.1%; in the assay on OVCAR-3 ovarian, -49.2% (active); in the assay on HS 578T breast it was 29.3%; with NCI/ADR-RES ovarian it was 13.1%.

On to `N=c1ccn2c(n1)OC1C(O)C(CO)OC12` (centres undefined), for which the growth in the assay on SK-MEL-2 melanoma is 46.5%; with EKVX NSCLC it was 85.5%; in the assay with SN12C renal, 34.9%; in the assay on UO-31 renal, -3.93% (active); in the assay with TK-10 renal, 51.3%; in the assay with ACHN renal, -15.9% (active). Further, the growth is -14.4% (active) in the assay with CAKI-1 renal; 74.7% in the assay on A498 renal; 108% with MOLT-4 leukemia; 181% in the assay with SR leukemia; 28.8% in the assay on OVCAR-8 ovarian; 71.2% with OVCAR-5 ovarian. The growth in the assay with OVCAR-4 ovarian is 52.4%; in the assay with SK-OV-3 ovarian, 47%; with IGROV1 ovarian, 12.6%; in the assay with OVCAR-3 ovarian, 67.1%; with HS 578T breast it was 85.2%; in the assay with NCI/ADR-RES ovarian it was 31.8%.

For the molecule `Cc1cc(C)on1`, the growth in the assay with SK-MEL-2 melanoma was 99.6%; in the assay on EKVX NSCLC, 99.2%; in the assay with SN12C renal it was 99.6%; with UO-31 renal, 84.5%; in the assay on TK-10 renal, 103%; with ACHN renal, 104%. The growth was 98.4% in the assay with CAKI-1 renal; 121% in the assay with A498 renal; 96% with CCRF-CEM leukemia; 70.8% with SR leukemia; 92.4% with OVCAR-8 ovarian; 116% with OVCAR-5 ovarian. Besides, the growth in the assay with OVCAR-4 ovarian was 98%; in the assay with SK-OV-3 ovarian, 111%; in the assay with IGROV1 ovarian, 110%; with HS 578T breast, 102%; in the assay on NCI/ADR-RES ovarian, 109%.

Turning to `COc1cc(NC(=O)c2cc(O)c(CC=C(C)C)c(O)c2)cc2c1O[C@]1(C)CC[C@@H](O)C(C)(C)[C@H]1C2`, the growth was 14.7% with SK-MEL-2 melanoma; 41% in the assay with EKVX NSCLC; 65.3% in the assay with SN12C renal; -11.9% (active) in the assay on UO-31 renal; 56.4% in the assay with TK-10 renal; 36.2% with ACHN renal. Besides, the growth is 19.6% in the assay with CAKI-1 renal; -2.7% (active) in the assay on A498 renal; -8.24% (active) in the assay with MOLT-4 leukemia; 14.1% in the assay on SR leukemia; -29.3% (active) in the assay on RPMI-8226 leukemia; 54% in the assay with OVCAR-8 ovarian. The growth with OVCAR-5 ovarian is 61.8%; with OVCAR-4 ovarian, 51.5%; in the assay with SK-OV-3 ovarian, 21.5%; in the assay on IGROV1 ovarian, 52.5%; in the assay on OVCAR-3 ovarian, 31.6%; with HS 578T breast, 13.1%. Also, in the assay on NCI/ADR-RES ovarian, the growth is 96.4%.

Take `C=C1c2c(C)nn(-c3ccc(N)cc3)c2N(C)C23CC1C1(C)c4c(C)nn(-c5ccc(N)cc5)c4N(C)C(C)(CC12)C3` (centres undefined): the growth is 79.2% in the assay on SK-MEL-2 melanoma; 52.3% in the assay on EKVX NSCLC; 89.5% in the assay on SN12C renal; 51% in the assay on UO-31 renal; 76.2% in the assay with TK-10 renal; 58.9% in the assay with ACHN renal. The growth is 76.6% with CAKI-1 renal; 89.4% with A498 renal; 47.8% with CCRF-CEM leukemia; 40.9% in the assay on RPMI-8226 leukemia; 71% in the assay with OVCAR-8 ovarian; 101% in the assay with OVCAR-5 ovarian. Moreover, the growth was 70.7% in the assay on OVCAR-4 ovarian; 70.6% in the assay with SK-OV-3 ovarian; 100% in the assay on IGROV1 ovarian; 78.4% in the assay with OVCAR-3 ovarian; 90.6% in the assay with HS 578T breast; 78.8% in the assay on NCI/ADR-RES ovarian.
